High-throughput results (PubChem BioAssay)
Bead autofluor: compound fluorescence in toxin protease inhibitor counterscreen; 3.1% of 360,000 active; compound autofluorescence counterscreen, microsphere flow cytometry; hits give high values; fluorescence intensity (concentration not given with the values); in the data active means fluorescence intensity above about 16000; inconclusive means no clear call, values can overlap the other calls
BoNT A protease: blocks Botulinum neurotoxin A light chain protease; multiplex microsphere protease substrate cleavage, flow cytometry; inhibition, % at 10 µM; 0.17% of 360,000 active; AID 588499
Anthrax LF prot: anthrax lethal factor protease inhibition. P15917. multiplex microsphere protease cleavage assay, LF. inhibition, % at 10 µM. 0.12% of 360,000 active. AID 588501
Target sequence (P15917 whole entry, looked up): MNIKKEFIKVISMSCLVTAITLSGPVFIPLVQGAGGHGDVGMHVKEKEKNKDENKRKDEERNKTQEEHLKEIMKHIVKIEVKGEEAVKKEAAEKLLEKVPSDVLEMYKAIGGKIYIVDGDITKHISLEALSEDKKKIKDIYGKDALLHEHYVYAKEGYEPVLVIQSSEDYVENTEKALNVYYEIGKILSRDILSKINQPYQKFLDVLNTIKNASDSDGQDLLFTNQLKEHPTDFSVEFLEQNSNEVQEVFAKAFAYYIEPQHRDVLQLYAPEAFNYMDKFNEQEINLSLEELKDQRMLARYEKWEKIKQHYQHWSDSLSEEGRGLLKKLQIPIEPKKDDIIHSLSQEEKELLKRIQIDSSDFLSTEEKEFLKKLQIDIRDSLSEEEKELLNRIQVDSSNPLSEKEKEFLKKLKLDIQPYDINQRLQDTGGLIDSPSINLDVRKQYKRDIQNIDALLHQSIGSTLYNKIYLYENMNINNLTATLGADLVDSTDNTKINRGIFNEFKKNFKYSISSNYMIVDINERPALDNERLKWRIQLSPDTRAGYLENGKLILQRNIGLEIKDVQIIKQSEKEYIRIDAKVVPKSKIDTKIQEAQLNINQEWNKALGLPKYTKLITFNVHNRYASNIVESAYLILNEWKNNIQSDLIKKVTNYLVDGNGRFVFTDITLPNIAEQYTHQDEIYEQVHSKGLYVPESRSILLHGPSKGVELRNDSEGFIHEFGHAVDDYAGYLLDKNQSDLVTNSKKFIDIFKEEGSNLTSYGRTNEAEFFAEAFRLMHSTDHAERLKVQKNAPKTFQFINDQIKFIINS
SSB-PriA inh: blocks PriA binding to SSB C-terminal tail | AlphaScreen SSBct-PriA binding, biotinylated peptide | inhibition, % at 33 µM | 0.6% of 430,000 active; in the data active means inhibition mostly above about 37%, no sharp cut-off; inactive means mostly below about 20%
BoNT-F LC inh: inhibitors of Botulinum neurotoxin F light chain protease; Multiplex microsphere protease cleavage assay, flow cytometry; 0.22% of 360,000 active; inhibition, % at 10 µM; AID 588497; in the data active means inhibition above about 35%, passing the limit was not always enough; inconclusive means no clear call, values can overlap the other calls
Large screens that a line does not name were inactive. A selection: hits, their analogues and other compounds. The true share with any hit is near 3.1%. Unless noted, no stated cut-off is given here; in the data, active means inhibition above about 30%; inconclusive means no clear call, values can overlap the other calls; inactive means below that.

CC1(C)C(=O)NCCN1C(=O)CCCS(=O)(=O)c1ccc(F)cc1	none (no result: Bead autofluor, BoNT A protease, Anthrax LF prot, BoNT-F LC inh)
COc1ccc(-c2ccc(C#N)c(OC)n2)cc1	none
CC(=O)c1cccc(NC(=O)CN(c2ccccc2)S(C)(=O)=O)c1	none
CCOc1ccccc1N=c1oc2cc(O)ccc2cc1C(=O)NCC1CCCO1 (stereo unspecified)	Bead autofluor 16487
Clc1ccc(-c2nnc(-c3ccc(Br)o3)o2)c(Cl)c1	Bead autofluor 22190
CCOc1ccc(NC(=O)CCCn2nc(-c3ccco3)ccc2=O)cc1	none (no result: Bead autofluor, BoNT A protease, Anthrax LF prot, BoNT-F LC inh)
Cc1nc2ncnn2c(N2CCN(C(c3ccccc3)c3ccccc3)CC2)c1C	Bead autofluor 18747
COc1ccc(C(=O)N2CCCC(c3nc(-c4cccs4)no3)C2)cc1OC (stereo unspecified)	Bead autofluor 25010
COc1ccc(C(N)=O)cc1N	Bead autofluor 20559
O=C(C1CC1)N1CCC(Oc2cnccn2)CC1	none (no result: Bead autofluor, BoNT A protease, Anthrax LF prot, BoNT-F LC inh)
O=C(Nc1ccc2c(c1)OCCO2)c1csc(-c2cc3ccccc3[nH]2)n1	none (no result: Bead autofluor, BoNT A protease, Anthrax LF prot, BoNT-F LC inh)
CCOC(=O)N1CCN(C(=O)CSCC(=O)Nc2nc(-c3ccccc3)cs2)CC1	Bead autofluor 23127
CCOc1ccc(-c2cc(=O)n(CC(=O)NC(c3ccccc3)c3ccccc3)cn2)cc1	none (no result: Bead autofluor, BoNT A protease, Anthrax LF prot, BoNT-F LC inh)
CC1CCN(S(=O)(=O)c2ccc(C(=O)Nc3nc4c(Cl)cccc4s3)cc2)CC1	none (no result: Bead autofluor, BoNT A protease, Anthrax LF prot, BoNT-F LC inh)
CCCCSc1nc2c(cc1C#N)CCC2	Bead autofluor 20908
Clc1ccc(-c2nnnn2-c2ccc(Cl)cc2)cc1	none (no result: Bead autofluor, BoNT A protease, Anthrax LF prot, BoNT-F LC inh)
COc1ccc(NC(=O)c2oc3ccccc3c2NC(=O)c2ccc3c(c2)OCO3)cc1	Bead autofluor 22577
O=C(CSc1nnc(CNc2ccc(Cl)cc2)o1)Nc1nc2ccccc2s1	Bead autofluor 25121, BoNT A protease inconclusive
C=CCn1c(SCC(=O)O)nnc1-c1ccccc1	Bead autofluor 22122
CC1CN(O)C2CCc3c(no[n+]3[O-])C12O (stereo unspecified)	none
O=C(NCc1ccncc1)/C(=C/c1cccc([N+](=O)[O-])c1)NC(=O)c1ccccc1	BoNT-F LC inh 38
Nc1cc(-c2ccc3c(c2)NC(=O)CO3)no1	none (no result: Bead autofluor, BoNT A protease, Anthrax LF prot, BoNT-F LC inh)
O=C(NC[C@@H](c1cccs1)N1CCc2ccccc2C1)c1ccccc1Cl	none (no result: Bead autofluor, BoNT A protease, Anthrax LF prot, BoNT-F LC inh)
O=C(CCSc1ccccc1)NCc1cccnc1-c1ccsc1	none (no result: Bead autofluor, BoNT A protease, Anthrax LF prot, BoNT-F LC inh)
COC(=O)c1ccc(/C=N\N2CCN(Cc3ccc(C)cc3)CC2)cc1	Bead autofluor 16594, BoNT A protease inconclusive (no result: SSB-PriA inh)
Cc1cccc(N2C(=O)CC(N3CCN(c4cccc(C(F)(F)F)c4)CC3)C2=O)c1 (stereo unspecified)	Bead autofluor 20300, BoNT A protease inconclusive
Cc1cccc(NC(=O)NC2CC(=O)N(c3ccc(C)c(C)c3)C2)n1 (stereo unspecified)	none (no result: Bead autofluor, BoNT A protease, Anthrax LF prot, BoNT-F LC inh)
Cc1oc2c(C)c(O)ccc2c(=O)c1N1C(=O)c2ccccc2C1=O	none
CS(=O)(=O)c1ccc(Nc2nc(CC(=O)NCc3ccccc3Cl)cs2)cc1	none (no result: Bead autofluor, BoNT A protease, Anthrax LF prot, BoNT-F LC inh)
Cc1cccc(C)c1OCC(O)CNC(C)(C)C (stereo unspecified)	Bead autofluor 16186
O=C1CC(N2CCN(c3ccccn3)CC2)C(=O)N1c1ccc(F)cc1 (stereo unspecified)	none
CCCCCCN1C(=O)C(O)=C(C(C)=O)C1c1ccc(Cl)cc1 (stereo unspecified)	none
Cc1cc(C(=O)N2CCN(C(=O)c3cnn4c3CCCC4)CC2)c(C)o1	none (no result: Bead autofluor, BoNT A protease, Anthrax LF prot, BoNT-F LC inh)
CCN(CC)c1ccc(NC(=O)COC(=O)c2cccs2)cc1	Bead autofluor 22712
Cn1cc(OCc2ccc(F)cc2)c(=O)cc1C(=O)N1CCN(Cc2ccc3c(c2)OCO3)CC1	none (no result: Bead autofluor, BoNT A protease, Anthrax LF prot, BoNT-F LC inh)
COc1ccccc1Nc1nc2c(C)cccc2cc1C#N	Bead autofluor 16724
CCN(CC)CCN(C(=O)c1ccc(S(=O)(=O)N(CC)c2ccccc2)cc1)c1nc2ccc(Cl)cc2s1	none (no result: Bead autofluor, BoNT A protease, Anthrax LF prot, BoNT-F LC inh)
O=C(NCC1CCCO1)c1cc2n(n1)C(C(F)(F)F)CC(c1ccc(Br)cc1)N2 (stereo unspecified)	Bead autofluor 20177, BoNT A protease inconclusive
CC(C)C(NC(=O)COc1ccccc1)C(=O)O (stereo unspecified)	Bead autofluor 19854
c1ccc(N=Nc2ccc3cccccc2-3)cc1	SSB-PriA inh 50.8
Cc1ccc(N2C(=O)CC(n3nc(C)cc3C)C2=O)cc1 (stereo unspecified)	Bead autofluor 16252, BoNT A protease inconclusive
O=C(OCc1ccc(Cl)cc1)c1cccnc1Cl	none
COc1ccccc1C(=O)NCCCn1cc(Br)c(C)n1	Bead autofluor 18046, BoNT A protease inconclusive
CCc1ccc(N(C(=O)CCC(=O)Nc2cc(C)on2)C(C(=O)NC(C)(C)C)c2ccc(OC)cc2)cc1 (stereo unspecified)	BoNT-F LC inh 35
O=S(=O)(CCCOc1ccc(F)cc1)NCc1c(F)cccc1F	none (no result: Bead autofluor, BoNT A protease, Anthrax LF prot, BoNT-F LC inh)
CCSc1ccc2c(c1)N(CCCN1CCN(C)CC1)c1ccccc1S2	SSB-PriA inh 43.0
COc1ccc2c(Cl)c(C(=O)NN=Cc3cccnc3)sc2c1	none (no result: Bead autofluor, BoNT A protease, Anthrax LF prot, BoNT-F LC inh)
Cn1c(=O)n(Cc2ccccc2)c(=O)c2c1nc(NCC1CCCO1)n2Cc1ccccc1 (stereo unspecified)	Bead autofluor 24036
CCN1C(=O)/C(=C/C=C2\C=CN(CC)c3ccccc32)SC1=S	BoNT A protease 41
